The campaign covered roughly 5,500 compounds. About 2,000 (36%) were called active. About 18% were inconclusive and are not listed. Cut-off read from the data, not from the text of the source: active = normalized growth mostly below about 0.91 (no sharp cut-off); inconclusive = no clear call, values can overlap the other calls; inactive = mostly above about 0.92. Some of the results follow.
Assay: chemical genetic growth profiling, strain panel (AID 1159580);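 note: tested at 20 µM; growth read once vehicle control cultures reached saturation at 30 °C; 1 = growth at the plate median or of vehicle wells; lower values mean less growth of the strain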
Details: growth OD
[1] = S. cerevisiae deletion strains, locus YHR030C, strain SLT2, stronger effect = lower value
[2] = S. cerevisiae deletion strains, locus YJL187C, strain SWE1, stronger effect = lower value

Measured: normalized growth

COc1cccc(CC(=O)NN)c1
inactive: S. cerevisiae deletion strains, locus YAL013W, strain DEP1, stronger effect = lower value 0.982 | S. cerevisiae deletion strains, locus YBR229C, strain ROT2, stronger effect = lower value 1.02 | S. cerevisiae deletion strains, locus YDL101C, strain DUN1, stronger effect = lower value 1.05 | S. cerevisiae deletion strains, locus YDL134C, strain PPH21, stronger effect = lower value 0.995 | S. cerevisiae deletion strains, locus YDR150W, strain NUM1, stronger effect = lower value 1.03 | S. cerevisiae deletion strains, locus YEL061C, strain CIN8, stronger effect = lower value 1 | S. cerevisiae deletion strains, locus YGR078C, strain PAC10, stronger effect = lower value 1.04 | S. cerevisiae deletion strains, locus YGR229C, strain SMI1, stronger effect = lower value 0.999 | [1] 1.06 | S. cerevisiae deletion strains, locus YHR087W, strain rtc3, stronger effect = lower value 0.971 | [2] 0.981 | S. cerevisiae deletion strains, locus YJR043C, strain POL32, stronger effect = lower value 1.02 | S. cerevisiae deletion strains, locus YJR075W, strain HOC1, stronger effect = lower value 0.991 | S. cerevisiae deletion strains, locus YKL190W, strain CNB1, stronger effect = lower value 1 | S. cerevisiae deletion strains, locus YLR039C, strain RIC1, stronger effect = lower value 1.02 | S. cerevisiae deletion strains, locus YLR058C, strain SHM2 (second series), stronger effect = lower value 0.987 | S. cerevisiae deletion strains, locus YLR085C, strain ARP6, stronger effect = lower value 0.995 | S. cerevisiae deletion strains, locus YLR262C, strain YPT6, stronger effect = lower value 0.98 | S. cerevisiae deletion strains, locus YML094W, strain GIM5, stronger effect = lower value 0.982 | S. cerevisiae deletion strains, locus YMR219W, strain ESC1, stronger effect = lower value 0.986 | S. cerevisiae deletion strains, locus YMR263W, strain SAP30, stronger effect = lower value 1 | S. cerevisiae deletion strains, locus YMR307W, strain GAS1, stronger effect = lower value 0.987 | S. cerevisiae deletion strains, locus YNL153C, strain GIM3, stronger effect = lower value 1.04 | S. cerevisiae deletion strains, locus YNL298W, strain CLA4 (second series), stronger effect = lower value 1.02 | S. cerevisiae deletion strains, locus YNL322C, strain KRE1, stronger effect = lower value 1.01 | S. cerevisiae deletion strains, locus YNR030W, strain Alg12, stronger effect = lower value 0.986 | S. cerevisiae deletion strains, locus YPL055C, strain LGE1, stronger effect = lower value 0.96 | S. cerevisiae deletion strains, locus YPL241C, strain CIN2, stronger effect = lower value 1.01 | S. cerevisiae deletion strains, locus YPR135W, strain CTF4, stronger effect = lower value 1.04 | S. cerevisiae strains, strain wild type, stronger effect = lower value 1.02

CC(C)=CCC/C(C)=C/COc1ccc2ccc(=O)oc2c1
inactive: S. cerevisiae deletion strains, locus YAL021C, strain ccr4, stronger effect = lower value 0.994 | S. cerevisiae deletion strains, locus YAL026C, strain drs2, stronger effect = lower value 0.999 | S. cerevisiae deletion strains, locus YAL030W, strain snc1, stronger effect = lower value 0.986 | S. cerevisiae deletion strains, locus YBL061C, strain skt5, stronger effect = lower value 0.985 | S. cerevisiae deletion strains, locus YBR009C, strain hhf1, stronger effect = lower value 0.976 | S. cerevisiae deletion strains, locus YBR023C, strain chs3, stronger effect = lower value 0.982 | S. cerevisiae deletion strains, locus YBR171W, strain sec66, stronger effect = lower value 0.981 | S. cerevisiae deletion strains, locus YBR231C, strain swc5, stronger effect = lower value 0.996 | S. cerevisiae deletion strains, locus YBR279W, strain paf1, stronger effect = lower value 0.99 | S. cerevisiae deletion strains, locus YCL011C, strain gbp2, stronger effect = lower value 0.978 | S. cerevisiae deletion strains, locus YCL016C, strain dcc1, stronger effect = lower value 0.988 | S. cerevisiae deletion strains, locus YCL061C, strain MRC1, stronger effect = lower value 1 | S. cerevisiae deletion strains, locus YCL069W, strain vba3, stronger effect = lower value 0.985 | S. cerevisiae deletion strains, locus YCR088W, strain abp1, stronger effect = lower value 0.99 | S. cerevisiae deletion strains, locus YDL005C, strain med2, stronger effect = lower value 1 | S. cerevisiae deletion strains, locus YDL040C, strain nat1, stronger effect = lower value 0.986 | S. cerevisiae deletion strains, locus YDR001C, strain nth1, stronger effect = lower value 0.993 | S. cerevisiae deletion strains, locus YDR069C, strain doa4, stronger effect = lower value 0.998 | S. cerevisiae deletion strains, locus YDR137W, strain rgp1, stronger effect = lower value 0.893 | S. cerevisiae deletion strains, locus YDR159W, strain sac3, stronger effect = lower value 1.01 | S. cerevisiae deletion strains, locus YDR195W, strain ref2 1.04 | S. cerevisiae deletion strains, locus YDR297W, strain sur2, stronger effect = lower value 0.984 | S. cerevisiae deletion strains, locus YDR334W, strain swr1, stronger effect = lower value 0.992 | S. cerevisiae deletion strains, locus YDR335W, strain msn5, stronger effect = lower value 1 | S. cerevisiae deletion strains, locus YDR392W, strain spt3, stronger effect = lower value 0.952 | S. cerevisiae deletion strains, locus YEL003W, strain gim4, stronger effect = lower value 0.997 | S. cerevisiae deletion strains, locus YEL037C, strain rad23, stronger effect = lower value 0.991 | S. cerevisiae deletion strains, locus YEL061C, strain CIN8 (second series), stronger effect = lower value 0.993 | S. cerevisiae deletion strains, locus YER015W, strain faa2, stronger effect = lower value 1 | S. cerevisiae deletion strains, locus YER016W, strain bim1, stronger effect = lower value 0.986 | S. cerevisiae deletion strains, locus YER111C, strain swi4, stronger effect = lower value 1 | S. cerevisiae deletion strains, locus YER155C, strain BEM2 (second series), stronger effect = lower value 0.999 | S. cerevisiae deletion strains, locus YFR010W, strain ubp6, stronger effect = lower value 1 | S. cerevisiae deletion strains, locus YGL167C, strain pmr1, stronger effect = lower value 0.985 | S. cerevisiae deletion strains, locus YGL173C, strain kem1, stronger effect = lower value 0.99 | S. cerevisiae deletion strains, locus YGL227W, strain vid30, stronger effect = lower value 0.992 | S. cerevisiae deletion strains, locus YGL240W, strain doc1, stronger effect = lower value 0.999 | S. cerevisiae deletion strains, locus YGL253W, strain hxk2, stronger effect = lower value 0.994 | S. cerevisiae deletion strains, locus YHR013C, strain ard1, stronger effect = lower value 0.971 | S. cerevisiae deletion strains, locus YHR027C, strain rpn1, stronger effect = lower value 0.998 | [1] 0.948 | S. cerevisiae deletion strains, locus YHR079C, strain IRE1, stronger effect = lower value 0.969 | S. cerevisiae deletion strains, locus YHR142W, strain chs7, stronger effect = lower value 0.962 | S. cerevisiae deletion strains, locus YJL092W, strain hpr5, stronger effect = lower value 1 | S. cerevisiae deletion strains, locus YJL095W, strain BCK1 (second series), stronger effect = lower value 0.987 | S. cerevisiae deletion strains, locus YJL095W, strain BCK1, stronger effect = lower value 0.937 | S. cerevisiae deletion strains, locus YJL115W, strain asf1, stronger effect = lower value 1 | S. cerevisiae deletion strains, locus YJL129C, strain trk1, stronger effect = lower value 0.911 | S. cerevisiae deletion strains, locus YJL154C, strain vps35, stronger effect = lower value 0.99 | S. cerevisiae deletion strains, locus YJL164C, strain tpk1, stronger effect = lower value 0.966 | S. cerevisiae deletion strains, locus YJL166W, strain qcr8, stronger effect = lower value 0.99 | [2] 0.99 | S. cerevisiae deletion strains, locus YJR066W, strain TOR1, stronger effect = lower value 0.932 | S. cerevisiae deletion strains, locus YKL160W, strain elf1, stronger effect = lower value 0.976 | S. cerevisiae deletion strains, locus YKR026C, strain gcn3, stronger effect = lower value 0.99 | S. cerevisiae deletion strains, locus YKR091W, strain srl3, stronger effect = lower value 0.985 | S. cerevisiae deletion strains, locus YLL001W, strain dnm1, stronger effect = lower value 1 | S. cerevisiae deletion strains, locus YLL026W, stronger effect = lower value 0.984 | S. cerevisiae deletion strains, locus YLL041C, strain sdh2, stronger effect = lower value 0.983 | S. cerevisiae deletion strains, locus YLR027C, strain aat2, stronger effect = lower value 0.974 | S. cerevisiae deletion strains, locus YLR113W, strain HOG1, stronger effect = lower value 0.944 | S. cerevisiae deletion strains, locus YLR221C, strain rsa3, stronger effect = lower value 0.976 | S. cerevisiae deletion strains, locus YLR258W, strain gsy2, stronger effect = lower value 0.981 | S. cerevisiae deletion strains, locus YLR262C, strain YPT6 (second series), stronger effect = lower value 0.932 | S. cerevisiae deletion strains, locus YLR320W, strain mms22, stronger effect = lower value 0.974 | S. cerevisiae deletion strains, locus YLR342W, strain FKS1, stronger effect = lower value 0.97 | S. cerevisiae deletion strains, locus YLR357W, strain rsc2, stronger effect = lower value 1.01 | S. cerevisiae deletion strains, locus YLR370C, strain arc18, stronger effect = lower value 0.999 | S. cerevisiae deletion strains, locus YLR384C, strain iki3, stronger effect = lower value 0.992 | S. cerevisiae deletion strains, locus YML120C, strain ndi1, stronger effect = lower value 0.973 | S. cerevisiae deletion strains, locus YMR058W, strain fet3, stronger effect = lower value 1 | S. cerevisiae deletion strains, locus YMR125W, strain sto1, stronger effect = lower value 0.996 | S. cerevisiae deletion strains, locus YMR129W, stronger effect = lower value 0.993 | S. cerevisiae deletion strains, locus YMR205C, strain PFK2, stronger effect = lower value 0.96 | S. cerevisiae deletion strains, locus YMR231W, strain pep5, stronger effect = lower value 0.965 | S. cerevisiae deletion strains, locus YNL071W, strain lat1, stronger effect = lower value 0.965 | S. cerevisiae deletion strains, locus YNL183C, strain NPR1, stronger effect = lower value 0.912 | S. cerevisiae deletion strains, locus YNL209W, strain ssb2, stronger effect = lower value 0.983 | S. cerevisiae deletion strains, locus YNL248C, strain rpa49, stronger effect = lower value 0.981 | S. cerevisiae deletion strains, locus YNL322C, strain KRE1 (second series), stronger effect = lower value 0.994 | S. cerevisiae deletion strains, locus YNR049C, strain mso1, stronger effect = lower value 0.996 | S. cerevisiae deletion strains, locus YOR001W, strain rrp6, stronger effect = lower value 0.989 | S. cerevisiae deletion strains, locus YOR070C, strain gyp1, stronger effect = lower value 0.983 | S. cerevisiae deletion strains, locus YOR080W, strain dia2, stronger effect = lower value 0.997 | S. cerevisiae deletion strains, locus YOR083W, strain WHI5, stronger effect = lower value 0.978 | S. cerevisiae deletion strains, locus YOR106W, strain vam3, stronger effect = lower value 0.933 | S. cerevisiae deletion strains, locus YOR231W, strain MKK1, stronger effect = lower value 0.968 | S. cerevisiae deletion strains, locus YOR265W, strain rbl2, stronger effect = lower value 0.973 | S. cerevisiae deletion strains, locus YOR270C, strain vph1, stronger effect = lower value 0.896 | S. cerevisiae deletion strains, locus YOR290C, strain snf2, stronger effect = lower value 0.968 | S. cerevisiae deletion strains, locus YPL051W, strain arl3, stronger effect = lower value 0.987 | S. cerevisiae deletion strains, locus YPL078C, strain atp4, stronger effect = lower value 0.983 | S. cerevisiae deletion strains, locus YPL106C, strain sse1, stronger effect = lower value 1.01 | S. cerevisiae deletion strains, locus YPL240C, strain hsp82, stronger effect = lower value 0.992 | S. cerevisiae deletion strains, locus YPL256C, strain CLN2, stronger effect = lower value 0.917

From PubChem BioAssay AID1159580 (chemical genetic matrix, 2015)
